# Laboratory results from the supplement of paper PMC13380429.
# A number with no mark means an inactive call.
# Tested on: Vero E6 infected with SARS-CoV-2
# Experiment: inhibition of SARS-CoV-2 cytopathic effect; higher = more antiviral protection, active = above 15
# Details: 48 h
SMILES,inhibition of SARS-CoV-2 cytopathic effect (1 nM),inhibition of SARS-CoV-2 cytopathic effect (8.33 nM),inhibition of SARS-CoV-2 cytopathic effect (100 nM),inhibition of SARS-CoV-2 cytopathic effect (833.33 nM),inhibition of SARS-CoV-2 cytopathic effect (10000 nM)
O=C1C[C@@H](c2ccc(O)cc2)Oc2cc(O)cc(O)c21 [naringenin],-1.9%,0.02%,-0.05%,0.5%,0.31%
O=C(O)c1ccc(-c2c[nH]c3ncc(-c4ccccc4)cc23)cc1C1CCCC1,4.37%,5.26%,0.74%,1.88%,-0.09%
CC(=O)[O-].CC(=O)[O-].N.NC1CCCCC1.[Cl-].[Cl-].[Pt+4] [satraplatin],3.89%,-0.13%,2.26%,1.69%,23.8% (active)
O=C(O)COC(=O)Cc1ccccc1Nc1c(Cl)cccc1Cl [aceclofenac],0.39%,0.9%,0.17%,-0.85%,0.58%
O=C(O)CNC(=O)c1ccccc1I [2-iodohippuric-acid],3.32%,2.66%,0.05%,0.88%,0.58%
CC#CC(=O)N1CC[C@@H](n2c(=O)n(-c3ccc(Oc4ccccc4)cc3)c3c(N)ncnc32)C1,-1.14%,2.19%,0.31%,-8.09%,-0.82%
O=C(NCCCN1CCOCC1)c1cnn2c(-c3ccccc3)cc(-c3ccccc3)nc12 [reversan],12.1%,0.65%,1.42%,0.17%,-6.41%
